Screen size: about 3,600 compounds; about 900 (25%) were called active. The rule behind the calls is not given here. A selection follows. Entries that show only a call come without a potency. Potency and affinity values are given separately.
Molecular target: Protein Tat (Human immunodeficiency virus type 1 group M subtype B (isolate HXB2)) (UniProt P04608)
Test: HIV-1 Tat–TAR interaction blockers – biochemical, fluorescence polarization, FAM-labeled TAR RNA, counter-screen for Vif-APOBEC3G degradation inhibitor project, dose response (AID 1117361)
Settings: Tat-TAR RNA binding; series mostly up to 100 µM

SMILES | outcome
C=CCOc1ccc2c(c1)C(=NO)c1cc(OCC=C)ccc1-2 | inactive
O=C(Nc1c2c(nn1-c1ccc(F)cc1)CS(=O)C2)C12CC3CC(CC(C3)C1)C2 (stereo not drawn) | inactive
CC(C)NC(=O)C1CCCN(S(=O)(=O)c2cccs2)C1 (stereo not drawn) | inactive
Cc1ccc2oc(=O)c3cnn(CC(=O)NC4CCCCC4C)c3c2c1 (stereo not drawn) | inactive
O=C(c1cnn2cccnc12)N1CCN(Cc2ccc3c(c2)OCO3)CC1 | inactive
O=C(COc1ccccc1Cl)NCCc1ccc2c(c1)OCCO2 | inactive
CC(=O)Nc1ccc(S(=O)(=O)N2CCN(CCCOc3ccccc3Cl)CC2)cc1 | inactive
CCCCn1c(C(C)NC(=O)CC)nc2ccccc21 (stereo not drawn) | inactive
COc1ccc(CNS(=O)(=O)c2cc(Br)cc3c2N(C(C)=O)C(C)C3)cc1 (stereo not drawn) | inactive
COCC(C)NC(=O)C1CC(c2cccc(Br)c2)=NO1 (stereo not drawn) | inactive
COC(=O)CSC1=C(C#N)C(c2ccccc2)CC(=O)N1 (stereo not drawn) | inactive
COc1ccc(C2C(C#N)=C(SCC(=O)Nc3ccc(C)cc3)NC3=C2C(=O)CC(C)(C)C3)cc1 (stereo not drawn) | inactive
CCCNC(=S)NC1CCCC1 | inactive
Cc1ccc(C(=O)CSc2ccccn2)cc1 | inactive
Cc1nnc(SCc2cnc(-c3ccccc3)o2)[nH]c1=O | inactive
CCOc1cc(C2NC(=O)NC(O)(C(F)(F)F)C2C(=O)c2ccccc2)ccc1OC (stereo not drawn) | inactive
CN(C)CCNc1ncnc2c1sc1nc(-c3ccccc3)c3c(c12)CCCC3 | inactive
CSc1nc(N2CCOCC2)c2c3c(sc2n1)CCC3 | inactive
Clc1ccccc1Nc1c2c(nc3ncnn13)CCC2 | inactive
CC(=O)NCc1c(Cl)cccc1-n1cccc1 | inactive
CCCS(=O)(=O)NCc1cn2c(C)csc2n1 | inactive
CN(C(=O)COc1ncnc2sccc12)c1ccccc1 | inactive
COc1ccccc1NS(=O)(=O)c1cccs1 | inactive
CCCCNc1nc2ccccc2nc1NS(=O)(=O)c1cccs1 | inactive
Cc1cc(/C=C2\SC(=S)NC2=O)c(C)n1-c1ccc(O)cc1 | inactive

SMILES | outcome
Cc1cc(/C=C2\SC(=S)NC2=O)c(C)n1-c1ccccc1 | inactive
CCc1ccc(-n2c(SCc3c(C)noc3C)nnc2-c2ccncc2)cc1 | inactive
CCn1c(C(=O)N2CCc3ccccc3C2)cc2sccc21 | inactive
Cc1noc(C)c1C(=O)N1CCc2ccccc2C1 | inactive
CCC(C)(C)C1CCc2c(sc(NC(=O)c3ccoc3C)c2C(N)=O)C1 (stereo not drawn) | inactive
COc1cc(NC(=O)c2nnn(Cc3ccc(SC)cc3)c2N)cc(OC)c1 | inactive
Cc1ccc(SCC(=O)c2sc(-c3ccccc3)nc2C)cc1 | inactive [at 50 µM]
COC(=O)c1ccc(Cl)c(NC(=O)CN(c2ccc3c(c2)OCO3)S(C)(=O)=O)c1 | inactive
CS(=O)(=O)N(CC(=O)Nc1ccc2c(c1)OCO2)Cc1ccccc1 | inactive
O=C(NCc1ccc(F)cc1)c1c(O)c2cccc3c2n(c1=O)CCC3 | inactive
Cc1ccc(C(=O)Nc2nc3ccccc3n2CCN2CCCC2)cc1 | inactive
CCN1C(=O)c2c(C)nc3ccccc3c2C1=O | inactive
COCCCN1C(=O)N(c2ccc(F)cc2)C(=O)C1CC(=O)Nc1ccc(OC)cc1 (stereo not drawn) | inactive
O=C(NNC(=O)c1ccccc1O)c1ccc(-c2ccc([N+](=O)[O-])cc2)o1 | inactive
NC(=S)N/N=C/c1ccc(-c2cccc([N+](=O)[O-])c2)o1 | inactive
Cc1cc(C)c([N+](=O)[O-])cc1-c1ccc(/C=N/NC(=O)c2nonc2N)o1 | inactive
N=C(c1cccc([N+](=O)[O-])c1)N1CCCCCC1 | inactive
Cc1ccc(C(=O)OCc2cn3ccccc3n2)cc1 | inactive
COc1cccc(NC(=O)N2CCN(c3nnnn3-c3ccccc3)CC2)c1 | inactive
Cc1ccc(-n2nc(C)c3c(C)c(CCC(=O)O)c(C)nc32)cc1 | inactive
Cc1cc(=O)nc2c3ccccc3n(C(C)C(=O)NCCC(C)C)n12 (stereo not drawn) | inactive
O=C(COc1ccc(S(=O)(=O)N2CCCC2)cc1)NCCC1=CCCCC1 | inactive
CCN(CC)CCCNC(=O)c1cn(CCOC)c(=O)c2c1c1ccccc1n2C | inactive
Cc1cc(C)cc(-n2nnc(C(=O)NCc3ccco3)c2N)c1 | inactive
COc1ccc(-n2nc(C(=O)NCc3ccco3)c3ccccc3c2=O)cc1 | inactive

SMILES | outcome
CC1(C)CC2(CC(c3ccccc3F)c3ccc(O)c(O)c3O2)NC(=S)N1 (stereo not drawn) | inactive
CCN1CCN(Cc2cc(=O)oc3ccc(C)cc23)CC1 | inactive
C=C(Cl)COc1ccc2c(CCC)cc(=O)oc2c1 | inactive
CCc1cc2c(CN3CCN(CC)CC3)cc(=O)oc2cc1O | inactive
CCc1ccc2c(CN3CCC(C(=O)OC)CC3)cc(=O)oc2c1 | inactive
COc1ccc(S(=O)(=O)N2CCOC2CNC(=O)C(=O)NCc2ccccn2)cc1 (stereo not drawn) | inactive
CC(C)C(C(=O)OCC(=O)c1ccc2c(c1)NC(=O)CO2)N1C(=O)c2ccccc2C1=O (stereo not drawn) | inactive
COCCNC(C)C(=O)C12CC3CC(CC(C3)C1)C2 (stereo not drawn) | inactive
Oc1ccc(/C=N/N2CCCCC2)c(O)c1O | inactive
O=C(c1cc2ccccc2o1)N1CC=C(c2ccccc2)CC1 | inactive
O=C(CCC(=O)NNc1nc2ccccc2c2nc(-c3ccccc3)nn12)NCCCN1CCOCC1 | inactive
Cc1ccc2nsnc2c1S(=O)(=O)N(CCO)Cc1cc2cc3c(cc2[nH]c1=O)OCCO3 | inactive
CCn1c(SCC(=O)NCC(=O)Nc2ccc(F)cc2)nnc1-c1ccncc1 | inactive
CCn1c(=O)cc(SCC(=O)NCc2ccc(C)o2)c2ccccc21 | inactive
Cc1cccc(OCc2nc3ccccc3c(=O)n2N)c1 | inactive
CC(=O)c1ccc(NC(=O)C(C)OC(=O)C(C)Oc2cccc(C)c2)cc1 (stereo not drawn) | inactive
Cc1ccc([N+](=O)[O-])cc1NC(=O)CCSc1ccc(Cl)cc1 | inactive
CCCn1nc(C(=O)Nc2cc(C(=O)OC)ccc2C)c2ccccc2c1=O | inactive
CCCCN1C2=C(C(=O)CC(C)(C)C2)C(c2ccccc2)C2=C1c1ccccc1C2=O (stereo not drawn) | inactive
COC(=O)Cc1csc(Nc2c(C)n(C)n(-c3ccccc3)c2=O)n1 | inactive
CC1=C/C(=N\OS(=O)(=O)c2ccccc2)C=CC1=O | inactive
Cc1cc(C)cc(N(C(C)C(=O)Nc2c(C)n(C)n(-c3ccccc3)c2=O)S(C)(=O)=O)c1 (stereo not drawn) | inactive
Cc1c(NC(=O)c2cc(-c3cccs3)on2)c(=O)n(-c2ccccc2)n1C | inactive
